In all, about 52,000 compounds went through this assay and about 4,300 (8.3%) were called active. No stated cut-off is given here; in the data, active means survival mostly below about 52% (no sharp cut-off); inactive means mostly above about 56%. This excerpt belongs to a sample that is enriched for actives.

This experiment has as its system DeltatarO mutant. As to the kind of experiment: growth inhibition of S. aureus wild type versus tarO mutant, primary screen, teichoic acid synthesis inhibitors, RN4220, OD600 (AID 463173). The following applies: OD600, 18 h, active compounds read low, screened at 18.75 µg/mL (by protocol).
`CCn1ccc2cc(S(=O)(=O)N3CCCN(C(=O)Nc4ccc(C)c(F)c4)CC3)ccc21`: the survival was 73% (inactive). As for `O=C(CSc1nc2ccccc2n1Cc1ccc(F)c(Cl)c1)N1CCN(c2ccc(F)cc2)CC1`, the figure is 61% (inactive). The value for `Cc1cccc2sc(N3CCN(C(=O)CS(=O)(=O)c4ccc(F)cc4)CC3)nc12` was 102% (inactive); that for `Cc1ccc(CCNC(=O)c2cc(-c3ccc(Cl)cc3)n[nH]2)cc1` was 69% (inactive). As for `Cc1cccc(C(=O)n2nc(-c3ccco3)nc2NCc2ccccc2)c1`, the figure is 63% (inactive).

Regarding `COc1cccc(N2C(=O)C(CC(=O)Nc3ccc(F)cc3)N(CCC3=CCCCC3)C2=O)c1` (stereo not given), the survival was 53% (inactive). For the compound `COc1cc(OC)cc(C(=O)N2CCC(c3ccncc3)CC2)c1`, the survival was 89% (inactive). As for `COc1ccc(N2CCN(C(=O)C3CCN(S(=O)(=O)Cc4ccccc4)CC3)CC2)cc1`, the survival was 78% (inactive). The value for `Cc1nc2sccn2c(=O)c1S(=O)(=O)Nc1cc(C(F)(F)F)ccc1Cl` was 69% (active); that for `CSc1cccc(NC(=O)Cn2ncn3c(cc4ccccc43)c2=O)c1` was 65% (inactive).

With `CCOC(=O)CC(=O)CSc1nc2ccsc2c(=O)n1Cc1ccccc1`, the survival is 118% (inactive). With `Cc1ccc(OCCn2cc(C(=O)c3ccco3)c3ccccc32)cc1C`, the survival is 27% (active).

In the case of `CCCCN1C(=O)C(O)(c2c[nH]c3ccccc23)c2cc(Br)ccc21` (stereo not given), the survival was 50% (inactive). As for `Cc1ccc2nc(NC(=O)CSc3nccn3Cc3ccccc3)sc2c1`, the figure is 37% (active). The value for `CCCC(O)=NS(=O)(=O)c1ccc(N=NN(C)C)cc1` was 94% (inactive); that for `O=C1CC(c2nnc(Cc3ccc(F)cc3)o2)CN1c1ccccc1` (stereo not given) was 134% (inactive). As for `Cc1c(Cl)cccc1NC(=O)c1ccc2c(c1)CCCN2S(C)(=O)=O`, the figure is 70% (inactive).

Regarding `COc1ccc(-c2c3c(=O)n(C)c(=O)n(C)c3c3c(-c4ccc(C)cc4)nc4ccccc4n23)cc1`, the survival was 82% (inactive). `Cc1nn(-c2ccccc2)c(-n2cccc2)c1C(=O)N1CCN(c2ccccc2)CC1`: the survival is 83% (inactive).

As to `CC(C)c1nnc(NC(=O)c2nc(SCc3ccc(F)cc3)ncc2Cl)s1`, the survival is 24% (active). Regarding `CCC(=O)Nc1ccc(-c2nc3ncccc3o2)cc1C`, the survival was 73% (inactive). In the case of `O=S(=O)(NCC(c1cccs1)S(=O)(=O)c1ccccc1)c1ccccc1` (stereo not given), the survival is 115% (inactive). In the case of `Cc1nn2c(-c3ccccc3)cc(-c3ccccc3)nc2c1-c1ccc(Cl)cc1`, the survival was 78% (inactive). For the compound `COCCn1c(C)cc(O)c(C(c2ccccc2F)N2CCN(c3ccccc3)CC2)c1=O` (stereo not given), the survival was 79% (inactive).

For the compound `COc1cc(OC)cc(C(=O)Nc2ccc3oc(-c4cccc5c(Br)cccc45)nc3c2)c1`, the survival is 60% (inactive). As for `O=C(CSc1ccccc1)Nc1ccc2c(c1)OCO2`, the survival was 100% (inactive). The value for `COc1ccc(-c2nn(C)c3sc(C(=O)N4CCN(c5cccc(Cl)c5)CC4)cc23)cc1OC` was 54% (active); that for `CC(C)c1ccc(NC(=O)CCNS(=O)(=O)c2cccc3nsnc23)cc1` was 50% (inactive); that for `Cc1cccc(C(=O)N2CCCCC2CCN2CCCCC2)c1` (stereo not given) was 80% (inactive). As for `Cc1ccc(Cl)cc1N1CCN(C(=O)c2cc(S(=O)(=O)N3CCCCC3)cn2C)CC1`, the figure is 83% (inactive); as for `Cc1coc2cc3oc(=O)c(CC(=O)NCCc4ccccc4)c(C)c3cc12`, 84% (inactive).

Consider `O=C(c1cc2c(s1)-c1ccccc1OC2)N1CCN(c2ccccc2F)CC1`, for which the survival was 41% (active). With `CCC1CCCCN1CCCNC(=O)c1cc2c(Cl)nc3ccc(C)cc3c2s1` (stereo not given), the survival is 67% (inactive). Take `CCCS(=O)(=O)NCCc1sc2nc(-c3ccc(Cl)cc3)nn2c1C`: the survival is 70% (inactive). As for `CC(CNC(=O)c1ccc(Cn2c(=O)c3cccn3c3cccnc32)cc1)c1ccccc1` (stereo not given), the figure is 41% (active); as for `CCOc1ccc(NC(=O)CN2C(=O)COc3ccc(S(=O)(=O)NC4CCCC4)cc32)cc1`, 73% (inactive). As for `CCN(C(=O)CSc1nc(-c2ccccc2)no1)c1cccc(C)c1`, the figure is -3% (active).

For the compound `COc1ccc2oc(-c3ccc(C)c(NC(=O)CSc4ccc(Cl)cc4)c3)nc2c1`, the survival is 51% (active).

Regarding `CCOc1ccccc1CNC(=O)c1ccc2nc(Cc3ccc(OC)cc3)oc2c1`, the survival was 73% (inactive). As to `COc1ccc(N(C(=O)/C=C\C(=O)Nc2ccc(Cl)cc2)C(C(=O)NCc2ccco2)c2ccc(C)cc2)cc1` (stereo not given), the survival is 115% (inactive). As for `Cc1ccc(Nc2nc3nonc3nc2Nc2cccc(C(F)(F)F)c2)cc1Cl`, the figure is -1% (active); as for `O=C(O)C1C2C=CC(C2)C1C(=O)N1CCN(Cc2ccccc2)CC1` (stereo not given), 59% (inactive); as for `CC(=O)Nc1ccc(NC(=O)c2cc(CN3CCCC3)on2)cc1`, 96% (inactive). The value for `COc1ccc(OC)c(CCNc2nc3ccccc3c3nc(-c4cccnc4)nn23)c1` was 112% (inactive).

Turning to `Cc1ccc(CC(=O)Nc2c(C(=O)N3CCN(c4ccccc4F)CC3)oc3ccccc23)cc1`, the survival was 74% (inactive). As for `CSc1nc(C)cc(Nc2cccc(C(=O)O)c2)n1`, the figure is 63% (inactive). With `COc1ccc(NC(=O)c2oc3ccc(S(=O)(=O)N4CCC5(CC4)OCCO5)cc3c2C)cc1Cl`, the survival is 80% (inactive). For the compound `Cc1ccc(C)c(CSc2cn(CCNC(=O)c3ccccc3F)c3ccccc23)c1`, the survival is 35% (active). Regarding `CCOC(=O)c1c(C)oc2nc(C)nc(Nc3ccc(C)c(Cl)c3)c12`, the survival was 89% (inactive). The value for `COc1ccc(-c2nnc(SCC#N)o2)cc1` was 74% (inactive); that for `COc1ccc(OC)c(NC(=O)c2c(NCc3sccc3C)sc3c2CCCCC3)c1` was 78% (inactive). As for `CCCc1cc(=O)oc2c(C)c3c(cc12)CN(CCc1ccc(Cl)cc1)CO3`, the figure is 39% (active); as for `Cc1nc(CC(=O)Nc2ccc(C(N)=O)cc2)cs1`, 49% (inactive). As for `CC(C)CCNC(=O)c1c[nH]c2ccc(S(=O)(=O)Nc3cccc(C(F)(F)F)c3)cc2c1=O`, the figure is 74% (inactive). Turning to `COc1ccc(-n2cc(C(=O)NCCc3ccc(C)cc3)c3ccccc3c2=O)cc1`, the survival was 53% (inactive).

(Values after PubChem BioAssay AID463173 (ICCB-Longwood Screening Facility, Harvard Medical School, 2010).)
